# Measured values published in PubChem BioAssay (EPA / NIEHS).
# More than one record can exist for a structure, and the calls need not agree. Calls of active or inactive are those of the source. The calls were made as follows: active = hit-call score of the fitted dose curve at least 0.9, where 1 is the maximum; inactive = score below 0.9.
# Read-out: Matrix Metallopeptidase 1 (MMP1), MMP1 (gene 4312)
# Test: BSK_hDFCGF_MMP1: BioMAP Diversity Plus: hDFCGF Assay for Matrix Metallopeptidase 1 (MMP1) Biomarker Activity (AID 2283064)
# Conditions: primary human foreskin fibroblasts; actives raise or lower the signal
# Experimental: BSK_hDFCGF is a cell-based, multiplexed-readout assay that uses foreskin fibroblast, a human skin primary cell, with measurements taken at 24 hours after chemical dosing in a 96-well plate.BSK_hDFCGF_MMP1 is an assay component measured in the BSK_hDFCGF assay. It measures MMP-1 antibody related to regulation of gene expression using ELISA technology.Data from the assay component BSK_hDFCGF_MMP1 was analyzed into 1 assay endpoint. This assay endpoint, BSK_hDFCGF_MMP1, was analyzed with bidirectional fitting relative to DMSO as the negative control and baseline of activity. Using a type of binding reporter, gain or loss-of-signal activity can be used to understand changes in the signaling as they relate to the gene MMP1. Furthermore, this assay endpoint can be referred to as a primary readout, because this assay has produced multiple assay endpoints where this one serves a signaling function. To generalize the intended target to other relatable targets, this assay endpoint is annotated to the protease intended target family, where the subfamily is matrix metalloproteinase.
# The levels of cell surface (or secreted, indicated by the prefix "s") biomarker endpoints were measured by ELISA. Overt cytotoxicity to cells in confluent adherent cultures (all systems other than the BT system) was assessed by measuring total protein levels using sulforhodamine B (SRB) staining in parallel cultures at the time of biomarker measurements, indicated as SRB endpoints. For proliferation assays for adherent cell types, individual cell types are cultured at sub-confluence and relative cell numbers quantified by SRB staining at time points optimized for each system (48 h: 3C and CASM3C systems; 72 h: BT and HDF3CGF systems; 96 h: SAg system). SRB was performed by staining cells with 0.1% SRB after fixation with 10% TCA and reading wells at 560 nm.Viability and proliferation of PBMC (T cells) was quantified by Alamar Blue reduction for the SAg and BT systems. For PBMC viability (referred to as PBMC Cytotoxicity within the assay endpoint names), cells were plated (75,000/well in a 96-well plate) and then chemical samples added for 1 h before addition of activators, SEB and TSST-1 (20 ng/mL final concentration each). Cells were incubated for 90 h. Then, Alamar Blue (20 uL/well) (Invitrogen, Cat DAL1100) was added for 6 h, and the plates were read with a fluorescence microplate reader at 546/580 nm (excitation/emission). For PBMC proliferation, cells were plated and activated as above but incubated for only 16 h prior to addition of Alamar Blue. Plates were read after 6 h.
SMILES,outcome,AC50
O=C(O)C(F)(OC(F)(F)C(F)(F)C(F)(F)F)C(F)(F)F (stereo not given),inactive,–
Cc1cccc(N)c1,inactive,–
O=c1ssc(Cl)c1Cl,–,4.13 µM (active)
CCOS(=O)(=O)OCC,inactive,–
FC(F)(F)C(F)(C(F)(F)F)C(F)(F)C(F)(F)CC1CO1 (stereo not given),inactive,–
N#Cc1cc([N+](=O)[O-])ccc1N,inactive,–
O=C(O)C(F)(F)OC(F)(F)C(F)(F)OC(F)(F)C(=O)O,inactive,–
Cc1c([N+](=O)[O-])cc2c(c1[N+](=O)[O-])C(C)(C)CC2(C)C,inactive,–
CC(C)(C)c1ccc(O)cc1,inactive,–
O=C(O)C(F)(F)C(F)(F)C(=O)O,inactive,–
CCNc1nc(Cl)nc(NC(C)(C)C)n1,inactive,–
CC(C)(C)c1ccccc1OP(=O)(Oc1ccccc1)Oc1ccccc1,inactive,–
O=S1(=O)OCC2C(CO1)C1(Cl)C(Cl)=C(Cl)C2(Cl)C1(Cl)Cl (stereo not given),inactive,–
O=P(Oc1ccccc1)(Oc1ccccc1)Oc1ccccc1,inactive,–
CCCCC(CC)COP(=O)(Oc1ccccc1)Oc1ccccc1 (stereo not given),–,6.33 µM (active)
OCC(F)(F)OC(F)(F)C(F)(F)OC(F)(F)CO,inactive,–
c1ccc2c(c1)sc1ccccc12,inactive,–
CCCCCCCc1ccc(O)cc1,–,33.6 µM (active)
Cc1ccc(N)cc1N,inactive,–
CC(C)(C)OOC(C)(C)C,inactive,–

SMILES,outcome,AC50
c1ccc2c(c1)Nc1ccccc1S2,inactive,–
CSC(C)(C)C=NO,inactive,–
Nc1ccc(Cl)cc1,inactive,–
CCCN(CCC)c1c([N+](=O)[O-])cc(C(C)C)cc1[N+](=O)[O-],inactive,–
CCCCc1ccccc1,inactive,–
COP(=O)(CCC(=O)NCO)OC,inactive,–
ClC(Cl)(Cl)c1ccccc1,inactive,–
CCOP(=S)(S)OCC,inactive,–
Nc1ccc2ccccc2c1,inactive,–
CCOC(=O)c1ccccc1C(=O)OCC,inactive,–
C=CC(=O)OCC(F)(F)C(F)F,inactive,4.6 µM (active)
Cc1ccc(O)cc1C,inactive,–
CCOP(=S)(Oc1ccc([N+](=O)[O-])cc1)c1ccccc1 (stereo not given),inactive,–
c1ccc(OP(Oc2ccccc2)Oc2ccccc2)cc1,inactive,–
CCCCN(CCCC)SN(C)C(=O)Oc1cccc2c1OC(C)(C)C2,–,12.4 µM (active)
CCCCOCCOP(=O)(OCCOCCCC)OCCOCCCC,inactive,–
c1cc2c3c(cccc3c1)CC2,inactive,–
CC(O)C(F)(F)C(F)(F)F (stereo not given),inactive,–
CCOP(=S)(NC(C)C)Oc1ccccc1C(=O)OC(C)C (stereo not given),inactive,–
